From PubChem BioAssay (NCATS)
Results filed as inconclusive are left out. Activity calls are given as the source filed them. Unless noted, the call rests on the fitted dose curve; in most records, active means well fitted curve in the direction sought with a large enough effect; inconclusive means small, poorly fitted or top-dose-only effect, or another doubt; inactive means no such curve, though single readings can be large; an effect the other way counts as inactive or inconclusive.

Legend:
[1] = qHTS profiling for inhibitors of Plasmodium falciparum (HB3) proliferation (AID 743324); details: Plasmodium falciparum HB3 blood-stage proliferation; at 28.7 µM (top of the series);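 further: 100% = DMSO vehicle wells and 0% = artemisinin-treated control wells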
How it was run: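 SYBR Green fluorescence (485 ex/535 em) of lysed cultures, incubated overnight at room temperature in the dark, quantifies parasite DNA. Infected erythrocytes at 0.3% parasitemia and 2.5% hematocrit were exposed 72 h; values normalized to DMSO and 0.29 uM artemisinin controls.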

[2] = High-throughput drug toxicity screening in the BPDCN cell line Gen2.2 (AID 1224824; call rule not given here;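 further: cells exposed to compounds for 48 h before reading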); details: Gen2.2 BPDCN cells; at 45.8 µM (top of the series) unless noted
How it was run: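 Gen2.2 cells, 500 per well in phenol red-free RPMI with 10% FBS, exposed to compounds 48 h at 37 C, 5% CO2; viability by CellTiter-Glo luminescence. Percent activity scaled to DMSO (100%) and 9.2 uM bortezomib final (0%).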

[3] = High-throughput drug toxicity screening in the BPDCN cell line Cal-1 (AID 1224825; call rule not given here); details: Cal-1 BPDCN cell viability, qHTS; at 45.8 µM (top of the series) unless noted
How it was run: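 CellTiter-Glo luminescence after 48 h compound exposure; percent activity scaled with DMSO as 100% and bortezomib (9.2 uM final) as 0%. Cal-1 cells seeded at 500/well in RPMI, 10% FBS, no phenol red.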

[4] = qHTS assay for measurement of the activity of small molecule inhibitors on Zika virus induced Caspase-3 activity in human iPSC derived neural progenitor cells (hNPCs) (AID 1224857); further: % of control where 0% means no effect; nearly all actives have a fitted effect of over 65% in size
How it was run: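 Percent inhibition of virus-induced caspase-3/7 luminescence (Caspase-Glo), scaled between uninfected cells and Zika-infected cells. hNPCs received compound 1 hr before ZIKV at 2 FFU/cell, with 6 hours infection at 37 C.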

[5] = qHTS assay for measurement of the activity of small molecule inhibitors on Zika virus induced Caspase-3 activity in human astrocytoma cells (AID 1224859);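 further: plate controls were ZIKV-infected untreated cells for no effect and uninfected cells for full effect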
How it was run: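 Luminescent caspase-3/7 read-out (30 min reagent, room temperature) in human SNB-19 cells infected 6 h with ZIKV (2 FFU/cell) after 1 h compound pre-incubation; Data were normalised to uninfected and infected wells.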

[6] = qHTS Screen of the MIPE 4.0 Collection Against Ewings Sarcoma (TC71) (AID 1259253); further: nearly all actives have a fitted effect of over 40% in size; further: potency means the concentration at half of the fitted maximal effect;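 on viability (% of DMSO): 100% = DMSO-treated cells and 0% = medium-only wells without cells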
How it was run: (§1)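 Log-phase cells in RPMI with 5% FBS attached for 4 h, then received compounds as a titration for 48 h at 37C, 5% CO2. Viability was read by CellTiter-Glo luminescence and normalized to DMSO and no-cell wells.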

[7] = qHTS Screen of the MIPE 4.0 Collection Against Ewings Sarcoma (EW8) (AID 1259255); further: nearly all actives have a fitted effect of over 35% in size; further: potency means the concentration at half of the fitted maximal effect;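 on viability: 100% = DMSO-treated cells and 0% = medium-only wells without cells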
How it was run: as §1

[8] = qHTS Screen of the MIPE 4.0 Collection Against Ewings Sarcoma (TC32) (AID 1259256); further: nearly all actives have a fitted effect of over 45% in size; further: potency means the concentration at half of the fitted maximal effect;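 on viability (percent of control): 100% = DMSO-treated cells and 0% = medium-only wells without cells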
How it was run: as §1

[9] = Identifying Small Molecule Inhibitors of Pancreatic Cancer Stem Cells (A2780, Spheroid) (AID 1259357); details: Potency: A2780 spheroid viability;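 further: spheroids pre-formed over 14 days in stem cell medium on hydrogel; potency means the concentration at half of the fitted maximal effect; compound exposure lasted 48 h before the ATP luminescence read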
How it was run: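 Spheroids grown 14 days in stem cell media on hydrogel-coated nonadherent plates; 2D lines seeded directly. Compounds added after 4 h attachment, 48 h at 37C, 5% CO2; CellTiter-Glo luminescence normalized to DMSO (no inhibition) and no-cell wells (full inhibition).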

[10] = qHTS profiling of the MIPE4 collection as inhibitors of Plasmodium falciparum (3D7) proliferation (AID 743344; call rule not given here;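 further: scaled between DMSO vehicle wells and 0.29 µM artemisinin as full inhibition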); details: P. falciparum 3D7 in erythrocytes, SYBR Green DNA fluorescence, 72 h; at 28.5 µM (top of the series) unless noted
How it was run: (§2)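 Parasite DNA was quantified by SYBR Green I fluorescence (ex 485, em 535 nm) after overnight lysis in saponin/Triton buffer at room temperature. Cultures at 0.3% parasitemia and 2.5% hematocrit were first exposed to compound for 72 h at 37 C; signals were normalised to artemisinin (0.29 uM) and vehicle wells.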

[11] = qHTS profiling of the MIPE4 collection as inhibitors of Plasmodium falciparum (DD2) proliferation (AID 743345; call rule not given here); details: P. falciparum Dd2 in erythrocytes, SYBR Green DNA, 72 h; at 28.5 µM (top of the series) unless noted
How it was run: as §2

[12] = qHTS profiling of the MIPE4 collection as inhibitors of Plasmodium falciparum (HB3) proliferation (AID 743347; call rule not given here;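 further: plate controls were DMSO vehicle wells for no effect and artemisinin wells for full effect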); details: P. falciparum HB3 in erythrocytes, SYBR Green DNA, 72 h; at 28.5 µM (top of the series) unless noted
How it was run: as §2

[13] = qHTS Screen of the MIPE 4.0 Collection Against Ewings Sarcoma (RDES) (AID 1259252); further: nearly all actives have a fitted effect of over 35% in size; further: potency means the concentration at half of the fitted maximal effect;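 on viability (percent of control): 100% = DMSO-treated cells and 0% = medium-only wells without cells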
How it was run: as §1

[14] = qHTS profiling of the MIPE4 collection as inhibitors of Plasmodium falciparum (DD2) proliferation (Rep 2) (AID 743346; call rule not given here); details: P. falciparum Dd2 in erythrocytes, SYBR Green DNA, 72 h; at 28.5 µM (top of the series) unless noted
How it was run: as §2

[15] = qHTS assay to identify small molecule inhibitors of chordoma cells - UCH-2 (AID 1259356); further: on the % scale 0 is the no-effect control and ±100 the full control effect

Row | Compound | remaining proliferation (% of control), lower = more inhibition [1] [%] | cell viability, % of control (lower = more cytotoxic) [2] | viability (% of control) [3] | Potency [4] | Potency [5] | Potency [6] | Potency [7] | Potency [8] | Potency [9] | parasite growth, % of DMSO control [10] | parasite growth remaining, % of DMSO control (lower = more inhibition) [11] | growth, % of control [12] | Potency [13] | parasite growth, % of control (lower = inhibition) [14] | activity change, negative = inhibition [4] | activity change, negative = inhibition [5] | viability (% of DMSO) [6] | viability [7] | viability (percent of control) [8] | outcome [15]
1 | CC[C@H](CO)Nc1nc(NCc2ccccc2)c2ncn(C(C)C)c2n1 | 19.5 | 11.9% | 29.5% | inactive | inactive | 20.9 µM (active) | 29.6 µM (active) | 20.9 µM (active) | 20.9 µM (active) | – | – | – | – | – | – | – | – | – | – | –
2 | CCCCCCCCCC(=O)N[C@@H](Cc1c[nH]c2ccccc12)C(=O)N[C@H](CC(N)=O)C(=O)N[C@@H](CC(=O)O)C(=O)N[C@@H]1C(=O)NCC(=O)N[C@@H](CCCN)C(=O)N[C@@H](CC(=O)O)C(=O)N[C@H](C)C(=O)N[C@@H](CC(=O)O)C(=O)NCC(=O)N[C@H](CO)C(=O)N[C@@H]([C@@H](C)CC(=O)O)C(=O)N[C@@H](CC(=O)c2ccccc2N)C(=O)O[C@@H]1C | – | 128% | 108% | inactive | inactive | inactive | inactive | inactive | – | 409% | 96.7% | 299% | inactive | – | – | – | – | – | – | –
3 | COc1ccc(F)c(F)c1C(=O)c1cnc(NC2CCN(S(C)(=O)=O)CC2)nc1N | – | 2.27% | 2% | inactive | inactive | 1.18 µM (active) | 3.72 µM (active) | 2.35 µM (active) | – | 27.7% | 60.1% | 37.7% | 2.64 µM (active) | – | – | – | – | – | – | –
4 | Cc1nc(Nc2n[nH]c3c2CN(C(=O)N[C@H](CN(C)C)c2ccccc2)C3(C)C)c2sccc2n1 | – | 0.772% | 1.64% | inactive | inactive | 1.32 µM (active) | 2.64 µM (active) | 7.43 µM (active) | – | 4.72% | 7.44% | 6.35% | 3.32 µM (active) | 9.85% | – | – | – | – | – | –
5 | COCCOc1ccc2c(c1)ncn2-c1ccc2cccc(N3CCC(N)CC3)c2n1 | – | 3.06% | 1.98% | inactive | inactive | 14.8 µM (active) | 18.7 µM (active) | 23.5 µM (active) | – | 5.56% | 7.14% | 4.14% | 18.7 µM (active) | – | – | – | – | – | – | –
6 | CC(=O)Nc1nc(C)c(-c2ccc(Cl)c(S(=O)(=O)NCCO)c2)s1 | – | 17.8% | 18.7% | inactive | inactive | 14.8 µM (active) | 16.6 µM (active) | 10.5 µM (active) | – | – | 7.49% | 2.77% | 5.9 µM (active) | 10% | – | – | – | – | – | –
7 | COc1ccc(CC2c3cc(OC)c(OC)cc3CC[N+]2(C)CCC(=O)OCCCCCOC(=O)CC[N+]2(C)CCc3cc(OC)c(OC)cc3C2Cc2ccc(OC)c(OC)c2)cc1OC (stereo not drawn) | – | 45.2% [at 5.15 µM] | 99% [at 5.15 µM] | – | – | – | – | – | – | 57.8% [at 5.51 µM] | 93.6% [at 5.51 µM] | 85.6% [at 5.51 µM] | – | 58.2% [at 5.51 µM] | 18.4% [at 9.06 µM] (inactive) | 7.2% [at 9.06 µM] (inactive) | 110% [at 5.15 µM] (inactive) | 117% [at 5.15 µM] (inactive) | 123% [at 5.15 µM] (inactive) | inactive
8 | CC1COC2(CCN(c3nc(=O)c4cc(C(F)(F)F)cc([N+](=O)[O-])c4s3)CC2)O1 (stereo not drawn) | – | 104% | 110% | inactive | inactive | inactive | inactive | inactive | – | 20.5% | 70% | 29.9% | inactive | – | – | – | – | – | – | –
